Data on 23 molecules can be found in PubChem BioAssay (NCATS).

Experiment [1] concerns the target D(1A) dopamine receptor (Homo sapiens) (UniProt P21728). Description: HTS Assay for Allosteric Agonists of the Human D1 Dopamine Receptor: Primary Screen for Agonists (AID 488981). Also: 0% is about no effect. The method, boiled down:
(§1)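 Tetracycline-induced HEK293 Trex D1 cells with forced coupling to calcium, loaded with no-wash calcium dye; kinetic fluorescence read 180 s after compound addition for agonism, then a further 180 s after an EC20 dopamine challenge for potentiation.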

Experiment [2] has the same target. Description: HTS Assay for Allosteric Agonists of the Human D1 Dopamine Receptor: Primary Screen for Potentiators (AID 488982). Also: 0% is about no effect. The method, boiled down: as §1
For experiment [3] the target is unchanged. Put plainly: HTS Assay for Allosteric Agonists of the Human D1 Dopamine Receptor: Primary Screen for Antagonists (AID 488983).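 Also: calcium flux response to an EC80 dopamine challenge measured with no-wash dye; nearly all actives have a fitted effect of over 65% in size.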 Also: potency is read from the fitted curve at half-maximal effect. The method, boiled down:
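Calcium flux readout, no-wash dye, inducible HEK293 T-REx D1 line (force-coupled). Compound added after 10 s baseline, 180 s kinetic read; then dopamine at EC80, further 180 s read.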

Experiment [4] can be described thus: Validation screen for small molecules that induce genotoxicity in human embryonic kidney (HEK293T) cells expressing luciferase-tagged ELG1 (AID 493106). Also: 0% is about no effect. The method, boiled down: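 qHTS format; 2,000 HEK293T ELG1-luc cells/well; 23 nL compound via pin tool; 16 hr, 37 °C/5% CO2; ONE-Glo, 30 min RT; luminescence read.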
Experiment [5] concerns the target ATPase family AAA domain-containing protein 5 (Homo sapiens) (UniProt Q96QE3). Description: Validation screen for small molecules that inhibit ELG1-dependent DNA repair in human embryonic kidney (HEK293T) cells expressing luciferase-tagged ELG1 (AID 493107). Also: nearly all actives have a fitted effect of over 70% in size. Also: potency is read from the fitted curve at half-maximal effect. The method, boiled down:
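ELG1-luciferase HEK293T reporter; 5-fluorouridine + compound/DMSO, 16 hr, 37 °C, 5% CO2; ONE-Glo 30 min RT; luminescence read, qHTS format.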

For experiment [6], the target named is Thyrotropin-releasing hormone receptor (Homo sapiens) (UniProt P34981). Put plainly: qHTS for Small Molecule Agonists and Allosteric Enhancers of Human TRH Receptor: Validation Screen for Agonists (AID 493127;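 active = calcium activation more than 3 SD above the typical response in the agonist read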;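 also: intracellular calcium rise by fluo-8 fluorescence before TRH EC20 addition; 0% is about no effect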). To be noted: TRH receptor agonist cell assay; at 2 µM; stronger effect = higher value. The method, boiled down: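 Read-out: intracellular calcium release measured kinetically by FDSS (fluo-8, ex 480/em 530 nm), 1 reading/s after a 10-cycle baseline. TRHR cells, 2000/well, cultured 18 h at 33.5C, dye-loaded at room temp. Compound-evoked positive calcium signal flags agonists.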

Experiment [7] can be described thus: Nrf2 qHTS screen for inhibitors: Validation (AID 493153; active = well fitted inhibition curve with a large enough effect in the main read-out, with a control signal flat, not every such curve was filed as active). To be noted: Potency: luciferase luminescence; viability change: measured here: cytotoxicity max response. The method, boiled down:
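Concentration-response test in A549 ARE_Fluc reporter cells (5% FBS OPTI-MEM), compound exposure 18-24 h at 37°C, 5% CO2. Cell viability measured first by CellTiter-Fluor fluorescence; ARE-driven luciferase luminescence then measured as Nrf2 activity.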
(In general: In qHTS, concentration-response curves come from the screen itself.)

Experiment [8] in a line: qHTS for Inhibitors of Cell Surface uPA Generation: Validation Assay (AID 493164).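 Also: RAW 264.7 macrophage cells exposed to compound for 18 h; 0% is about no effect.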 The method, boiled down:
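Compounds are titrated over seven points (2.45 nM–38.3 uM final) onto pre-plated RAW 264.7 cells and incubated for 18 h. Retained intracellular ATP, measured with ATP-Lite, indicates blocked lethal factor entry.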

Experiment [9] addresses Galactokinase (Homo sapiens) (UniProt P51570). Put plainly: qHTS Validation Assay for Inhibitors of Human Galactokinase (GALK) (AID 493189). Also: 0% is about no effect. The method, boiled down:
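Luminescence from leftover ATP (Kinase-Glo Plus, 10 min) served as read-out after a 1 h room-temperature reaction of 5 nM GALK, 100 uM galactose and 35 uM ATP at pH8.0.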

The target in experiment [10] is ATP-dependent 6-phosphofructokinase (Trypanosoma brucei brucei) (UniProt O15648). Put plainly: qHTS Assay to Find Inhibitors of T. brucei phosphofructokinase: hit validation (AID 492961).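 Also: luminescence reports ADP formed as PFK phosphorylates fructose-6-phosphate with ATP; series mostly up to about 51 µM; % is scaled to controls: 0 for no effect and ±100 for the full control effect.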 The method, boiled down: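 Inhibition of parasite PFK is measured as reduced ADP formation, quantified via luciferase after ATP depletion. Assay used 0.1 mM ATP, 0.5 mM F6P, 1.25 nM enzyme, 45 min incubation.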

Structures are written as SMILES. Inconclusive results are not listed. Active and inactive are the calls of the source. Unless noted, calls follow the shape of the dose curve; as a rule, active = well fitted curve in the direction sought with a large enough effect; inconclusive = small, poorly fitted or top-dose-only effect, or another doubt; inactive = no such curve, though single readings can be large; an effect the other way counts as inactive or inconclusive.

Chain of D(1A) dopamine receptor (Homo sapiens) (P21728 whole entry, looked up): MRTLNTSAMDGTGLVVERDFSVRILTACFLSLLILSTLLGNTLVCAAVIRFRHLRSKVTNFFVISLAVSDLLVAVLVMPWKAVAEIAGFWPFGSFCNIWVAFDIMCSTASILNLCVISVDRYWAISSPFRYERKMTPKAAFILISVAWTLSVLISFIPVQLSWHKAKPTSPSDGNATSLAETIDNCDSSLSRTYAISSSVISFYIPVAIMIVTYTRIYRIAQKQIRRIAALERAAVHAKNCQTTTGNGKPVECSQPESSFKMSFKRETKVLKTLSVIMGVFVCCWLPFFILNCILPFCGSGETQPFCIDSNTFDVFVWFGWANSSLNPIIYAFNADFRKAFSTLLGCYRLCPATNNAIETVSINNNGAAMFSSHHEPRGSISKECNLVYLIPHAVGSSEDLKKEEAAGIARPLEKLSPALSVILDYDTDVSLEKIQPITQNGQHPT
Chain of Thyrotropin-releasing hormone receptor (Homo sapiens) (P34981 whole entry, looked up): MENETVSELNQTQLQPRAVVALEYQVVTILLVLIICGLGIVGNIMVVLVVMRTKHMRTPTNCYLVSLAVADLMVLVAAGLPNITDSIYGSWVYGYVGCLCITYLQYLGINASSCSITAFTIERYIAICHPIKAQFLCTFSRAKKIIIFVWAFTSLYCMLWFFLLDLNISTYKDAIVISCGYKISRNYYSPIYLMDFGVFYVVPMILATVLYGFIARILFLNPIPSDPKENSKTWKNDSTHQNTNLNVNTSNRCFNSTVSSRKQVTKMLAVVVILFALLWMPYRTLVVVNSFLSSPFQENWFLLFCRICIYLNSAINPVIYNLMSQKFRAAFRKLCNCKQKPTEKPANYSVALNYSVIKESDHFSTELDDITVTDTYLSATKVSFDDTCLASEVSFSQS
Chain of ATP-dependent 6-phosphofructokinase (Trypanosoma brucei brucei) (O15648 whole entry, looked up): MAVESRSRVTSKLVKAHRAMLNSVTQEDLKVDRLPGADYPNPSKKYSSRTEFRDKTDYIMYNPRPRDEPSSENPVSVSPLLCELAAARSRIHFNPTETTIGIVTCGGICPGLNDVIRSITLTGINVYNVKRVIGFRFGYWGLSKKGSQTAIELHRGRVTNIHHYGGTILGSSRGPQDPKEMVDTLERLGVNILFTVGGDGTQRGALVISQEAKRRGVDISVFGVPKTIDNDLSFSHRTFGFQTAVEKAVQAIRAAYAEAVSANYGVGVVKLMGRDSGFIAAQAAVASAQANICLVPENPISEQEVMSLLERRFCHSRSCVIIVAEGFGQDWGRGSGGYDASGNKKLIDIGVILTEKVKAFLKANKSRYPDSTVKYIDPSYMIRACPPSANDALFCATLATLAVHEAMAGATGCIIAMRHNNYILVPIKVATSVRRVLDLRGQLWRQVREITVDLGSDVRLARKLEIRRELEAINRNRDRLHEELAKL
Chain of ATPase family AAA domain-containing protein 5 (Homo sapiens) (Q96QE3 whole entry, looked up, the tested form may be a part): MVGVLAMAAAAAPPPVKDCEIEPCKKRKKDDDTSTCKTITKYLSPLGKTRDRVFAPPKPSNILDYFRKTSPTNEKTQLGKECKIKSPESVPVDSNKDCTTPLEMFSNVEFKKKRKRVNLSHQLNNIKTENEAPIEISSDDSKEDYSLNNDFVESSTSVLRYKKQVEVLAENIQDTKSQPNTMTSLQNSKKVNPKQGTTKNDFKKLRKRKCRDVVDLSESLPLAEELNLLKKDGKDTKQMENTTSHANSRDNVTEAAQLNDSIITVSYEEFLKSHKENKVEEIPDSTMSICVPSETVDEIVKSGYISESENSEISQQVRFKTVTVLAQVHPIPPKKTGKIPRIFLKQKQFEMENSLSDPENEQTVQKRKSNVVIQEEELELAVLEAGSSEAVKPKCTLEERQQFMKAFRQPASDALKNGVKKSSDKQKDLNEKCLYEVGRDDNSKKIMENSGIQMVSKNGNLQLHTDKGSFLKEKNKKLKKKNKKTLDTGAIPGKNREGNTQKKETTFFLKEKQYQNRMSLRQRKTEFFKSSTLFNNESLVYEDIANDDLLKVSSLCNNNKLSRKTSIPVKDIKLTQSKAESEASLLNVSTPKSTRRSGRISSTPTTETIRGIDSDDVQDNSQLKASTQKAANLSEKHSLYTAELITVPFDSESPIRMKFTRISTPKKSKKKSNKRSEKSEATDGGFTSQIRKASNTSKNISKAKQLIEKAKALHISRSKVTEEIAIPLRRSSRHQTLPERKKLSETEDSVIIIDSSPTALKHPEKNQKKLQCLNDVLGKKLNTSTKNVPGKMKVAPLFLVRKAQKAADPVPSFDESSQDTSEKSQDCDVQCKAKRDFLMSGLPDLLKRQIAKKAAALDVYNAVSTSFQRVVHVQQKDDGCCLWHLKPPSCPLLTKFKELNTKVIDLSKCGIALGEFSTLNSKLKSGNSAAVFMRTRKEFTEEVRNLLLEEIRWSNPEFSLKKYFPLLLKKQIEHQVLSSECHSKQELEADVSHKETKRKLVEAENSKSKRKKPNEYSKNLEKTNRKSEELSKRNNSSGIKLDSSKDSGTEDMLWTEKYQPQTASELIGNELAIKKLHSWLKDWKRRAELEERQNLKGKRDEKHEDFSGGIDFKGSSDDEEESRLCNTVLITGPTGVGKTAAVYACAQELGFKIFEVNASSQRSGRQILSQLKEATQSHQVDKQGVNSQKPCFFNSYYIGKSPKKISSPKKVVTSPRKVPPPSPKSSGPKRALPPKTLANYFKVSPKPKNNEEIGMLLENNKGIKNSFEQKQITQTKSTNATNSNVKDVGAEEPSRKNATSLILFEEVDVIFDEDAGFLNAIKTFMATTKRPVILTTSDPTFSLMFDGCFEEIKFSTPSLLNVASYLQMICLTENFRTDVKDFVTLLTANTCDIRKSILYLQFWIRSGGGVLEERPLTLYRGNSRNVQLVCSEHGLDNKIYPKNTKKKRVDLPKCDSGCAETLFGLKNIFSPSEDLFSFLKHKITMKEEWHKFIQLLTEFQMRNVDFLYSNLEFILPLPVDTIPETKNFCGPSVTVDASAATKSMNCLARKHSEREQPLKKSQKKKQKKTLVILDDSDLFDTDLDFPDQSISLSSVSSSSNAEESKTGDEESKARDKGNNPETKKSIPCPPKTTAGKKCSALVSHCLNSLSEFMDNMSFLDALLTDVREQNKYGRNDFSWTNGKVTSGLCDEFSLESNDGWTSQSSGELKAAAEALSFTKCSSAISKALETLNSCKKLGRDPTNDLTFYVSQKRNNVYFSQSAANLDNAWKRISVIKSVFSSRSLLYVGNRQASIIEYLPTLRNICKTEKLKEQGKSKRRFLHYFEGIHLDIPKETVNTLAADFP
Chain of Galactokinase (Homo sapiens) (P51570 whole entry, looked up): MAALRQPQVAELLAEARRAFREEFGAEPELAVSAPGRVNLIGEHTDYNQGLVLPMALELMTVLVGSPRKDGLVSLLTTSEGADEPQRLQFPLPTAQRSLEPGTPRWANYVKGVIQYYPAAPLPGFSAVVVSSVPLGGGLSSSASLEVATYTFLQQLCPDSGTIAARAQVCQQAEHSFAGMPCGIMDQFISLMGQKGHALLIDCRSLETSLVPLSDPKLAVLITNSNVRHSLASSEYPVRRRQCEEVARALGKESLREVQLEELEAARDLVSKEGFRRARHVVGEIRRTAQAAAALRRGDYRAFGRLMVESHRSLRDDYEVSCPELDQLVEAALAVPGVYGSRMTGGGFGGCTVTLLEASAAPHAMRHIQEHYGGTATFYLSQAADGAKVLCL

Turning to `CO[C@@]1(NC(=O)CSCC#N)C(=O)N2C(C(=O)O)=C(CSc3nnnn3C)CS[C@@H]21`, the Potency entry in [1], in [2], in [3], in experiment [4], in [5] and in [7] was “inactive” in each case. For the same molecule, the activation in [6] was 1.44% (inactive). Further, the viability change in experiment [7] stood at 1.13%. The call in experiment [8] and in [9] was inactive.

As for `CN(C)CCCN1c2ccccc2Sc2ccc(C(F)(F)F)cc21`, the Potency entry in experiment [1], in [2], in experiment [4] and in [7] was “inactive” throughout. The Potency in experiment [3] is 1.26 µM (active). Also, the call in experiment [10] and in [9] was inactive. Besides, the viability change in experiment [7] came to 0.635%.

As to `CN(C)CC[C@@H](c1ccc(Br)cc1)c1ccccn1`, the Potency entry in [1], in experiment [2], in experiment [3], in experiment [4], in [5] and in experiment [7] was “inactive” each time. Also, the outcome in [10], in experiment [8] and in experiment [9] was inactive. The viability change in [7] was found to be 1.19%.

As to `C[C@]12CCC(=O)C=C1CC[C@@H]1[C@@H]2CC[C@@]2(C)[C@H]1CC[C@]2(O)C(=O)CO`, the Potency entry in experiment [1], in [2], in [3] and in experiment [4] was “inactive” in each case. In addition, the molecule was called inactive in [10], in experiment [8] and in experiment [9]. Further, in experiment [6], the activation is 0.188% (inactive).

On to `Nc1ncn([C@@H]2O[C@H](CO)[C@@H](O)[C@H]2O)c(=O)n1`, for which the Potency entry in experiment [1], in experiment [2] and in experiment [3] was “inactive” throughout. The molecule was called inactive in [10], in experiment [8] and in [9].

For the molecule `CN(C)C/C=C(/c1ccc(Br)cc1)c1cccnc1`, the Potency entry in experiment [1], in experiment [2], in [4] and in [5] was “inactive” throughout. Also, the Potency in [3] was 12.6 µM (active). Besides, the call in experiment [10], in [8] and in experiment [9] was inactive. Besides, in [6], the activation is 0.375% (inactive).

On to `CCN1CCc2nc(N)oc2CC1`, for which the Potency result in experiment [1], in [2], in [3], in [4], in experiment [5] and in experiment [7] was “inactive” throughout. Moreover, the molecule was classed as inactive in experiment [10], in experiment [8] and in experiment [9]. Moreover, the activation in experiment [6] was 0.875% (inactive). In experiment [7], the viability change was -0.627%.

Take `COC(=O)C1=C(C)NC(C)=C(C(=O)OCCN(C)Cc2ccccc2)C1c1cccc([N+](=O)[O-])c1` (stereo unspecified): the Potency result in [1], in experiment [2] and in experiment [4] was “inactive” throughout. Further, the Potency in experiment [3] is 7.08 µM (active); in experiment [5], 16.4 µM (active). In addition, the activation in experiment [6] is -4.56% (inactive). Moreover, the molecule was classed as inactive in [8] and in experiment [9].

For the molecule `O=C(O)CN(CCOCCOCCN(CC(=O)O)CC(=O)O)CC(=O)O`, the Potency result in experiment [1], in experiment [2], in experiment [3], in [4] and in experiment [5] was “inactive” throughout. Also, the outcome in experiment [10], in experiment [8] and in experiment [9] was inactive.

With `CN(C)CCN(Cc1cccs1)c1ccccn1`, the Potency result in experiment [1], in [2], in experiment [3], in experiment [4] and in experiment [7] was “inactive” each time. For the same molecule, the molecule was classed as inactive in experiment [10], in experiment [8] and in experiment [9]. Further, the viability change in experiment [7] is -0.0804%.

For the molecule `CN/C(=C\[N+](=O)[O-])NCCSCc1ccc(CN(C)C)o1`, the Potency entry in experiment [1], in [2], in experiment [3], in experiment [4], in [5] and in experiment [7] was “inactive” each time. In addition, in [6], the activation was 0.938% (inactive). For the same molecule, the viability change in experiment [7] was found to be 4.46%. In addition, the outcome in [8] and in experiment [9] was inactive.

Regarding `Cc1ccc(=O)n(-c2ccccc2)c1`, the Potency result in experiment [1], in experiment [2], in experiment [3], in [4], in experiment [5] and in experiment [7] was “inactive” in each case. Further, the molecule was classed as inactive in experiment [10], in [8] and in experiment [9]. The viability change in experiment [7] was -2.33%.

Turning to `CCn1cc(C(=O)O)c(=O)c2cc3c(cc21)OCO3`, the Potency entry in [1], in experiment [2], in [3], in experiment [4], in experiment [5] and in [7] was “inactive” each time. Further, the activation in [6] is -0.375% (inactive). Further, in experiment [7], the viability change was -3.79%. Besides, the molecule was classed as inactive in experiment [8] and in experiment [9].

Take `COCCOC(=O)C1=C(C)NC(C)=C(C(=O)OC(C)C)C1c1cccc([N+](=O)[O-])c1` (stereo unspecified): the Potency result in experiment [1], in [2], in experiment [3], in experiment [4] and in experiment [7] was “inactive” each time. Besides, in experiment [5], the Potency was 11.6 µM (active). Also, the activation in experiment [6] is -5.81% (inactive). The viability change in experiment [7] was 0.126%. Further, the outcome in experiment [8] and in experiment [9] was inactive.

Regarding `NC1=NCC2c3ccccc3Cc3ccccc3N12` (stereo unspecified), the Potency entry in experiment [1], in experiment [2], in experiment [4] and in [7] was “inactive” each time. In addition, the Potency in experiment [3] was 15.8 µM (active). In addition, the call in experiment [10] and in experiment [8] was inactive. Besides, the viability change in [7] was found to be 6.37%.

As to `CC(C)[N+](C)(CCOC(=O)C1c2ccccc2Oc2ccccc21)C(C)C`, the Potency result in experiment [1], in experiment [2], in experiment [3], in experiment [4] and in experiment [7] was “inactive” in each case. For the same molecule, the result in experiment [10], in experiment [8] and in experiment [9] was inactive. The activation in experiment [6] was 0.875% (inactive). For the same molecule, the viability change in experiment [7] was -4.32%.

As for `CN1CCN(C2=Nc3ccccc3Oc3ccc(Cl)cc32)CC1`, the Potency entry in experiment [1], in experiment [2], in [4], in experiment [5] and in experiment [7] was “inactive” throughout. For the same molecule, the Potency in experiment [3] is 0.398 µM (active). The molecule was called inactive in experiment [10], in experiment [8] and in [9]. Also, the viability change in [7] is -14.3%.

In the case of `Cc1ccc(Cl)c(Nc2ccccc2C(=O)O)c1Cl`, the Potency result in [1], in [2], in experiment [3], in experiment [4] and in experiment [5] was “inactive” throughout. Further, the molecule was classed as inactive in experiment [10], in [8] and in [9]. Moreover, the activation in experiment [6] was 0% (inactive).

With `CC1=C(C)C(=O)C(CCCCC#CCCCC#CCO)=C(C)C1=O`, the Potency entry in [1], in [2], in [3], in [4] and in experiment [7] was “inactive” in each case. In addition, the molecule was called inactive in experiment [10], in [8] and in experiment [9]. Also, the viability change in experiment [7] amounted to 5.77%.

With `CC(N=C(NC#N)Nc1ccncc1)C(C)(C)C` (stereo unspecified), the Potency result in experiment [1], in experiment [2], in experiment [3], in experiment [4], in experiment [5] and in [7] was “inactive” in each case. In addition, the molecule was classed as inactive in experiment [10] and in experiment [8]. Also, the viability change in experiment [7] is -0.502%.

As for `Nc1c2c(nc3ccccc13)CCCC2O` (stereo unspecified), the Potency entry in experiment [1], in [2], in experiment [3], in [4], in experiment [5] and in experiment [7] was “inactive” in each case. In experiment [6], the activation was 1.62% (inactive). For the same molecule, in [7], the viability change was found to be 6.52%. The outcome in [8] and in experiment [9] was inactive.

As to `CC(C)NNC(=O)c1ccncc1`, the Potency result in experiment [1], in experiment [2], in experiment [3], in [4] and in experiment [7] was “inactive” each time. The outcome in experiment [10], in experiment [8] and in experiment [9] was inactive. Besides, the viability change in experiment [7] turned out to be 1.54%.

As to `O=C(CCNNC(=O)c1ccncc1)NCc1ccccc1`, the Potency entry in [1], in experiment [2], in [3], in experiment [4], in [5] and in [7] was “inactive” each time. Further, the molecule was classed as inactive in experiment [10], in [8] and in experiment [9]. The viability change in [7] was -3.76%.
